{
  "source": "PubChem BioAssay AID2685",
  "about": "(National Center for Advancing Translational Sciences (NCATS), 2010)",
  "note": "Hit rate of the full screen: of about 320,000 compounds, about 2,100 (0.66%) were called active. Not shown: some 53% with an inconclusive outcome. Calls come from the whole dose curve; as a rule, active = well fitted inhibition curve with a large enough effect in the signal ratio, with a control signal flat (not every such curve was filed as active); inconclusive = small, poorly fitted or top-dose-only effect, or effect the other way, or a change in a side signal; inactive = flat fitted curve, though single readings scatter; the % refers to the signal ratio. The entries come from a sample that favours actives as a whole. Potency is the fitted concentration of half-maximal effect.",
  "data": [
    {"assay": "qHTS Assay for Lipid Storage Modulators in Drosophila S3 Cells;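 for cell number change: cells counted by Cell Tracker Red CMTPX staining in the red channel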; for lipid storage change, negative = inhibition: % is set by controls: 0 for no effect and ±100 for the full control effect", "conditions": "BODIPY lipid droplet fluorescence, 18-24 h, cells fed with added oleic acid; cell number change: measured here: cell count max response; series mostly up to 46.1 µM; lipid storage change, negative = inhibition: at the top concentration", "outline": "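Drosophila S3 cells got compounds at several concentrations plus oleic acid (400 uM solution). Laser-scanning cytometry with 488 nm excitation read lipid droplets at 500-530 nm and cells at 575-640 nm. Percent activity was relative to 20 uM Triacsin C.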", "units": {"cell number change": "%"}, "values": [
      {"smiles": "Cc1ccc(NC2CCCN(C(=O)CN3C(=O)c4ccccc4C3=O)C2)cc1C", "note": "(stereo not given)", "lipid storage change, negative = inhibition": "18.6% (inactive)", "cell number change": 5.05},
      {"smiles": "COCC(=O)Nc1cc(=O)n(C)c(=O)n1C", "outcome": "inactive"},
      {"smiles": "Cn1nccc1C(=O)NC1CC(C)(C)Cc2c1cnn2-c1ccc(F)cc1", "note": "(stereo not given)", "outcome": "inactive"},
      {"smiles": "Cc1ccc(S(=O)(=O)N2CCN(C(=O)COC(=O)Cc3ccc(F)cc3)CC2)c(C)c1", "lipid storage change, negative = inhibition": "3.61% (inactive)", "cell number change": -6.09},
      {"smiles": "COc1ccccc1NC(=S)NCc1ccc(S(N)(=O)=O)cc1", "lipid storage change, negative = inhibition": "4.94% (inactive)", "cell number change": 6.14},
      {"smiles": "O=C(O)C1CCCCC1C(=O)NCCc1cccc(Cl)c1", "note": "(stereo not given)", "outcome": "inactive", "cell number change": -1.17},
      {"smiles": "O=C(COC(=O)c1cccc(S(=O)(=O)N2CCc3ccccc32)c1)Nc1ncc(C(F)(F)F)cc1Cl", "lipid storage change, negative = inhibition": "-12.9% (inactive)", "cell number change": -1.02},
      {"smiles": "COc1cccc(CNC(=O)Cn2c(=O)n(CCC(=O)N3CCCCC3)c(=O)c3sccc32)c1", "Potency": "4.11 µM (active)", "cell number change": -6.85},
      {"smiles": "CCn1c2ccccc2c2cc(N=C3SC(CC(=O)Nc4ccccc4OC)C(=O)N3C)ccc21", "note": "(stereo not given)", "lipid storage change, negative = inhibition": "3.11% (inactive)"},
      {"smiles": "Cc1ccccc1OCCC(=O)OCC(=O)Nc1ccc(C(N)=O)cc1", "outcome": "inactive", "cell number change": 0.749},
      {"smiles": "COc1ccccc1N1CCN(CC(=O)Nc2ccnn2C2CCCC2)CC1", "outcome": "inactive", "cell number change": 1.72},
      {"smiles": "CC(=O)Nc1cccc(C(=O)/C=C/c2ccc[nH]2)c1", "lipid storage change, negative = inhibition": "-0.805% (inactive)", "cell number change": 9.89},
      {"smiles": "COCCNC(=O)C(C)Oc1ccccc1", "note": "(stereo not given)", "lipid storage change, negative = inhibition": "20.9% (inactive)", "cell number change": 20.2},
      {"smiles": "O=C1C2C(c3cccc(/C=C/c4ccccc4)c3)CC=CC2C(c2ccc(C(F)(F)F)cc2)N1Cc1ccccc1", "note": "(stereo not given)", "lipid storage change, negative = inhibition": "9.24% (inactive)", "cell number change": -0.28},
      {"smiles": "COCCCn1c(=N)c(C(=O)NCC2CCCO2)cc2c(=O)n3cccc(C)c3nc21", "note": "(stereo not given)", "lipid storage change, negative = inhibition": "0.117% (inactive)", "cell number change": -13.4},
      {"smiles": "CC(=O)c1ccc(OCCCC(=O)Nc2cccc(S(=O)(=O)N(C)C)c2)cc1", "lipid storage change, negative = inhibition": "2.99% (inactive)", "cell number change": 1.3},
      {"smiles": "O=C(c1ccc(C(F)(F)F)cc1)N1CCN(S(=O)(=O)c2ccc3c(c2)OCCCO3)CC1", "lipid storage change, negative = inhibition": "16.3% (inactive)", "cell number change": 3.78},
      {"smiles": "CN(C)c1ccc(/C=C2\\C(=N)N3C(=NC2=O)Sc2cc(S(C)(=O)=O)ccc23)cc1", "Potency": "5.8 µM (active)", "cell number change": 29.8},
      {"smiles": "COc1ccc(/C=N/NC(=O)c2nc(-c3ccccc3)cc(-c3ccccc3)n2)cc1", "lipid storage change, negative = inhibition": "-12.8% (inactive)", "cell number change": -21.2},
      {"smiles": "CCCCN(C(=O)c1cccc(S(=O)(=O)N2CC(C)OC(C)C2)c1)c1c(N)n(CCCC)c(=O)[nH]c1=O", "note": "(stereo not given)", "lipid storage change, negative = inhibition": "7.24% (inactive)", "cell number change": 6.37},
      {"smiles": "CSc1ccc(C2C(C(=O)c3ccco3)=C(O)C(=O)N2c2nnc(SC)s2)cc1", "note": "(stereo not given)", "Potency": "7.31 µM (active)", "cell number change": -24.7},
      {"smiles": "Cc1c(C(=O)O)sc2nc(/C=C/c3cccc(O)c3)[nH]c(=O)c12", "lipid storage change, negative = inhibition": "0.183% (inactive)", "cell number change": 5.19},
      {"smiles": "CC(C)Oc1ccc(C(=O)Nc2c3c(nn2C(C)(C)C)CS(=O)(=O)C3)cc1", "lipid storage change, negative = inhibition": "-14.1% (inactive)"},
      {"smiles": "O=[N+]([O-])c1cccc(S(=O)(=O)NCc2ccncc2)c1", "Potency": "10.3 µM (active)", "cell number change": -3.97},
      {"smiles": "Nc1ccccc1-c1ccccc1N", "lipid storage change, negative = inhibition": "17.3% (inactive)", "cell number change": 12.1},
      {"smiles": "Cc1ccc(S(=O)(=O)c2cc3c(=O)n4cccc(C)c4nc3n(CC3CCCO3)c2=N)cc1C", "note": "(stereo not given)", "lipid storage change, negative = inhibition": "13.5% (inactive)", "cell number change": 7.15},
      {"smiles": "CC(=Nc1ccccc1O)c1sc2ccccc2c1O", "Potency": "25.9 µM (active)", "cell number change": -13.3},
      {"smiles": "CC(C)CCNC(=O)CN(Cc1ccco1)C(=O)c1snc(C(N)=O)c1N", "lipid storage change, negative = inhibition": "7.91% (inactive)", "cell number change": 8.95},
      {"smiles": "Cc1nc2c(C(=O)NCc3cccs3)cnn2c(C)c1Cc1ccccc1", "lipid storage change, negative = inhibition": "7.94% (inactive)", "cell number change": -10.7},
      {"smiles": "c1ccc(Cc2nnc3sc(-c4ccccn4)nn23)cc1", "outcome": "inactive"}
    ]}
  ]
}
